{"source": "PubChem BioAssay (Tox21)", "note": "Inconclusive results are not listed. Active and inactive are the calls of the source. The call rests on the fitted dose curve; in most records, active means well fitted cell-killing curve with a large enough effect in the repeat runs; inconclusive means weak or mixed curves; inactive means flat fitted curve, though single readings scatter. On the % scale 0 is the no-effect control and ±100 the full control effect."}
{"test": "qHTS RealTime-Glo MT Cell Viability Assay in HepG2 cells - 24 hour (AID 1224867); further: nearly all actives have a fitted effect of over 50% in size", "conditions": "RealTime-Glo luminescence; series mostly up to 76.8 µM; activity change, negative = cytotoxicity: at the top concentration", "text": "U.S. Tox21 Program National Center for Advancing Translational Sciences [NCATS] NIH Chemical Genomics Center [NCGC] U.S. Environmental Protection Agency [EPA] National Institutes of Environmental Health Sciences [NIEHS] National Toxicology Program [NTP] U.S. Food and Drug Administration [FDA] Tox21 Assay Overview: Measure of cell viability is critical in the cell-base assay. Analysis of cell viability is necessary for the characterization of cell responses to cytotoxic drugs and environmental stress. A RealTime-Glo MT Cell Viability Assay to monitor cell viability in real time of continues cell culture during 40 hours of compound treatment was used to screen Tox21 10K library compounds in HepG2 cells. The RealTime-Glo MT Cell Viability Assay is a nonlytic, homogeneous, bioluminescent method to measure cell viability in real time using a simple, plate-based method. The assay involves adding NanoLuc luciferase and a cell-permeant prosubstrate to cells in culture. Viable cells reduce the proprietary prosubstrate to generate a substrate for NanoLuc luciferase. This substrate diffuses from cells into the surrounding culture medium, where it is rapidly used by the NanoLuc Enzyme to produce a luminescent signal. The signal correlates with the number of viable cells, making the assay well suited for cytotoxicity studies.\nTox21 Assay Protocol Summary: The mixture of HepG2 cell suspension and reagents were dispensed at 600cells/6 ul/well in 1536-well tissue culture treated black solid bottom plates using a Multidrop dispenser. After the assay plates were incubated at a 37 C/5% CO2 incubator for 5 hours, 23 nL of compounds dissolved in DMSO, positive and negative controls was transferred to the assay plate by a pintool work station. The plates were incubated at 37 C for 40 hours. The luminescence intensity were measured at 0h, 8h, 16h, 24h, 32h and 40h time points using ViewLux plate reader during compound treatment."}
{"smiles": "CCCCOC(=O)C(C)OC(=O)CCC", "note": "(stereo not given)", "activity change, negative = cytotoxicity": "-1.02% (inactive)"}
{"smiles": "C=C(C)C(=O)OCCCCCCOC(=O)C(=C)C", "activity change, negative = cytotoxicity": "-1.2% (inactive)"}
{"smiles": "Cc1ncc([N+](=O)[O-])n1CC(O)CCl", "note": "(stereo not given)", "activity change, negative = cytotoxicity": "1.5% [at 35.3 µM] (inactive)"}
{"smiles": "CC(C)(C)c1ccc(C=O)cc1", "activity change, negative = cytotoxicity": "-0.207% (inactive)"}
{"smiles": "SCCSCCS", "activity change, negative = cytotoxicity": "1.18% (inactive)"}
{"smiles": "O=C1c2ccccc2-c2ccccc21", "activity change, negative = cytotoxicity": "3.13% (inactive)"}
{"smiles": "CCCCCN(CCCOC)C(=O)C(CCC(=O)O)NC(=O)c1ccc(Cl)c(Cl)c1", "note": "(stereo not given)", "activity change, negative = cytotoxicity": "4.72% [at 35.3 µM] (inactive)"}
{"smiles": "CN[C@@H]1[C@@H](O)[C@@H](O[C@@H]2[C@H](O)[C@H](O[C@H]3OC(CN)=CC[C@H]3N)[C@@H](N)C[C@H]2N)OCC1(C)O", "note": "(stereo not given in full)", "activity change, negative = cytotoxicity": "-0.106% [at 35.3 µM] (inactive)"}
{"smiles": "Cc1cccc(C(=O)O)c1[N+](=O)[O-]", "activity change, negative = cytotoxicity": "1.34% (inactive)"}
{"smiles": "CC(=O)/C=C/c1ccco1", "activity change, negative = cytotoxicity": "0.0686% (inactive)"}
{"smiles": "O=c1[nH]c(=O)c2ccccc2o1", "activity change, negative = cytotoxicity": "2.59% [at 35.3 µM] (inactive)"}
{"smiles": "CCCCCCCCCCCCCCCCCCN(C)C", "activity change, negative = cytotoxicity": "-5.37% [at 35.3 µM] (inactive)"}
{"smiles": "CN(C1CCCCC1)S(=O)(=O)c1ccccc1N", "activity change, negative = cytotoxicity": "-5.5% (inactive)"}
{"smiles": "N#CCCOCCOCCC#N", "activity change, negative = cytotoxicity": "2.46% (inactive)"}
{"smiles": "O=S1(=O)CCCC1", "activity change, negative = cytotoxicity": "0.382% (inactive)"}
{"smiles": "C[C@H](CCC(=O)NCC(=O)O)[C@H]1CC[C@H]2[C@@H]3[C@H](O)C[C@@H]4C[C@H](O)CC[C@]4(C)[C@H]3C[C@H](O)[C@]12C", "activity change, negative = cytotoxicity": "0.699% (inactive)"}
{"smiles": "BrC/C=C/CBr", "activity change, negative = cytotoxicity": "3.48% [at 15.8 µM] (inactive)"}
{"smiles": "C=C[Si](C)(C)O[Si](C)(C)C=C", "activity change, negative = cytotoxicity": "1.89% (inactive)"}
{"smiles": "C=CC(C)(O)CC/C=C(\\C)CC", "note": "(stereo not given)", "activity change, negative = cytotoxicity": "4.06% (inactive)"}
{"smiles": "Cc1nc2n(c(=O)c1CCN1CCC(C(=O)c3ccc(F)cc3)CC1)CCS2", "activity change, negative = cytotoxicity": "-1.99% [at 35.3 µM] (inactive)"}
{"smiles": "CCCCC(CC)C(=O)OC(C)C", "note": "(stereo not given)", "activity change, negative = cytotoxicity": "0.723% (inactive)"}
{"smiles": "Cc1oc(=O)oc1CN1CCN(c2cc3c(cc2F)c(=O)c(C(=O)O)c2n3C(C)S2)CC1", "note": "(stereo not given)", "activity change, negative = cytotoxicity": "0.145% [at 35.3 µM] (inactive)"}
{"smiles": "CC(=O)OC(C)(C)Cc1ccccc1", "activity change, negative = cytotoxicity": "-0.44% (inactive)"}
{"smiles": "Cc1ccc2c(c1)c1c3n2CCNC3CCC1", "note": "(stereo not given)", "activity change, negative = cytotoxicity": "-7.88% [at 35.3 µM] (inactive)"}
{"smiles": "CC(C)CCC(=O)CCC(C)C", "activity change, negative = cytotoxicity": "0.0403% (inactive)"}
{"smiles": "CC(C)CCCCCCOC(=O)C1CCCCC1C(=O)OCCCCCCC(C)C", "note": "(stereo not given)", "activity change, negative = cytotoxicity": "2.4% (inactive)"}
{"smiles": "CC(C)COC(=O)/C=C/c1ccccc1", "activity change, negative = cytotoxicity": "-2.77% (inactive)"}
{"smiles": "C=CCOc1c(Br)cc(Br)cc1Br", "activity change, negative = cytotoxicity": "-6.07% (inactive)"}
{"smiles": "CC1(N)CCC(C(C)(C)N)CC1", "note": "(stereo not given)", "activity change, negative = cytotoxicity": "-1.09% (inactive)"}
{"smiles": "CCC(C)(C)C1CCC(=O)CC1", "activity change, negative = cytotoxicity": "1.91% (inactive)"}
{"smiles": "Nc1ccnc(=O)[nH]1", "activity change, negative = cytotoxicity": "0.83% (inactive)"}
{"smiles": "C=CCCCCCCCCCCC", "activity change, negative = cytotoxicity": "0.824% [at 6.97 µM] (inactive)"}
{"smiles": "CC(C)COC(=O)CC(C(=O)OCC(C)C)S(=O)(=O)O", "note": "(stereo not given)", "activity change, negative = cytotoxicity": "4.72% (inactive)"}
{"smiles": "CC(=O)OC(C)c1ccccc1", "note": "(stereo not given)", "activity change, negative = cytotoxicity": "4.7% (inactive)"}
{"smiles": "NC(=O)NNC(N)=O", "activity change, negative = cytotoxicity": "1.79% (inactive)"}
{"smiles": "CCCOCCOCCOCCO", "activity change, negative = cytotoxicity": "-0.573% (inactive)"}
{"smiles": "CN(C)CCCNCCC#N", "activity change, negative = cytotoxicity": "0.229% (inactive)"}
{"smiles": "Cc1cccc(NC(=S)N(C)C)c1", "activity change, negative = cytotoxicity": "-0.552% (inactive)"}
{"smiles": "COc1cc2c(Nc3ccc(Br)cc3F)ncnc2cc1OCC1CCN(C)CC1", "activity change, negative = cytotoxicity": "1.88% [at 35.3 µM] (inactive)"}
{"smiles": "CCCC(C)CC", "note": "(stereo not given)", "activity change, negative = cytotoxicity": "4.34% (inactive)"}
